Holding throughout (experiment): DAPPL (digital affinity profiling via proximity ligation, sequencing); 10 mM Tris-HCl pH 7.5, 50 mM NaCl, 1 mM DTT, 4% glycerol, room temperature, 30 min; GST-TFs on glutathione beads, 16-mer random dsDNA library, 0.1% formaldehyde crosslink after washing; high values mean tight binding
One test deals with T1, FEV (Homo sapiens, UniProt Q99581 1-238).
T1 sequence: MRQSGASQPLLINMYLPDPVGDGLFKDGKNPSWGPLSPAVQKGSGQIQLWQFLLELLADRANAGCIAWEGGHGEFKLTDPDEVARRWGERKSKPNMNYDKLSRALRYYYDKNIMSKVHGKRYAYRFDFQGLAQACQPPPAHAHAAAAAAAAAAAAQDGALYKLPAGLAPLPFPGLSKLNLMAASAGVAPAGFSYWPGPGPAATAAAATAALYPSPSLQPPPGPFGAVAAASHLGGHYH
As to conditions: protein: recombinant; tags: N-terminal GST; dsDNA, one strand shown. Put shortly: (§1)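 Binding signal is each hexamer's read frequency for a factor divided by its frequency in the tag-only sample. The factors were GST-fused human transcription factors from yeast, captured on glutathione beads, DNA-barcoded and pooled with that sample. Pools were incubated with 200 nmole of a random double-stranded 16-mer DNA library in Tris/NaCl/DTT/glycerol buffer at room temperature for 30 min, then washed, crosslinked with 0.1% formaldehyde, proximity-ligated with BsaI/T4 ligase (1 h, 37 °C), PCR-amplified and sequenced on an Illumina NextSeq500.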

Another test deals with ETV5 (Homo sapiens, UniProt P41161 1-510). As to conditions: protein: recombinant; tags: N-terminal GST; dsDNA, one strand shown. Put shortly:
as §1

In another test the target is HSF1 (Homo sapiens, UniProt Q00613 1-529). As to conditions: protein: recombinant; tags: N-terminal GST; chain copies: 3; dsDNA, one strand shown. Put shortly:
as §1

Another test has as its target T2, SPIC (Homo sapiens, UniProt Q8N5J4 1-248).
T2 sequence: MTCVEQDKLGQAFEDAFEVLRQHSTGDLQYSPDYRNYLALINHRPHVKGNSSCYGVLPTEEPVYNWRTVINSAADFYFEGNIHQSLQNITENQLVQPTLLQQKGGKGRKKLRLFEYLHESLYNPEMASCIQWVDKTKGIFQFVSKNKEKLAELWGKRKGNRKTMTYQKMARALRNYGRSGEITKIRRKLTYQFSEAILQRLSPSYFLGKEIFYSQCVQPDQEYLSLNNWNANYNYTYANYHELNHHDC
As to conditions: protein: recombinant; tags: N-terminal GST; dsDNA, one strand shown. Put shortly:
as §1

A further test has as its target ELF4 (Homo sapiens, UniProt Q99607 1-663). The settings on record: protein: recombinant; tags: N-terminal GST; dsDNA, one strand shown. Put shortly: as §1
In the next test the target is T3, ELK4 (Homo sapiens, UniProt P28324-2 1-405).
T3 sequence: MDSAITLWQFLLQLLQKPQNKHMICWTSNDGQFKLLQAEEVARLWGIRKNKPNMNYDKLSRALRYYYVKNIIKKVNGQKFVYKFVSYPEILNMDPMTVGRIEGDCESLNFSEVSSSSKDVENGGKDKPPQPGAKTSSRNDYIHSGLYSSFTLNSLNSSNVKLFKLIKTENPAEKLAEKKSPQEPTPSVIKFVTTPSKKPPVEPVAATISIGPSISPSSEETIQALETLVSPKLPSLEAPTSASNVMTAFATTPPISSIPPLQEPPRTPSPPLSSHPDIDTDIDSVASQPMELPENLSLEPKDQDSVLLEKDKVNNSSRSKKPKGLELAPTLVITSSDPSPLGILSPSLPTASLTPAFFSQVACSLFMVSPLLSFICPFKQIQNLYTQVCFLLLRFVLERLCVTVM
As to conditions: protein: recombinant; tags: N-terminal GST; dsDNA, one strand shown. Put shortly: as §1

Another test has as its target T4, ETV2 (Homo sapiens, UniProt O00321 1-342).
T4 sequence: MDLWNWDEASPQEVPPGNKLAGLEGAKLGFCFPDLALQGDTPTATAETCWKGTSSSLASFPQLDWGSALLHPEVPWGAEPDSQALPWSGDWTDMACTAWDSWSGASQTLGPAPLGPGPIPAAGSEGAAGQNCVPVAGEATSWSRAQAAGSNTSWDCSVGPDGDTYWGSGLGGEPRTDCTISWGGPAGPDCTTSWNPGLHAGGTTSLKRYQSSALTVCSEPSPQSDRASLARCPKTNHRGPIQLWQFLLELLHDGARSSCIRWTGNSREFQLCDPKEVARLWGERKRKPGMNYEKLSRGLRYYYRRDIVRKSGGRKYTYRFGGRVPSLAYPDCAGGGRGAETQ
As to conditions: protein: recombinant; tags: N-terminal GST; dsDNA, one strand shown. Put shortly: as §1

Another test addresses T5, ELF3 (Homo sapiens, UniProt P78545 1-371).
T5 sequence: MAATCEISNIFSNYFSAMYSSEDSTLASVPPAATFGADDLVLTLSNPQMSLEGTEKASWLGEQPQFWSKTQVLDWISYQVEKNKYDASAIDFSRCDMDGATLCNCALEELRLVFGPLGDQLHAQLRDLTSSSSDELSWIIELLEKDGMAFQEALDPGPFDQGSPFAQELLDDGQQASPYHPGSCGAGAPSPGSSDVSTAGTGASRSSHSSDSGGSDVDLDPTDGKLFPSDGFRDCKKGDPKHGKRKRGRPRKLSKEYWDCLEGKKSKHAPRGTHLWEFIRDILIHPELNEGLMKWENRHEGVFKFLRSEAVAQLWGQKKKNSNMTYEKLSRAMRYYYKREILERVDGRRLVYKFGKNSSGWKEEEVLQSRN
As to conditions: protein: recombinant; tags: N-terminal GST; dsDNA, one strand shown. Put shortly:
as §1

For a further test, the target named is CRX (Homo sapiens, UniProt O43186 1-299). The settings on record: protein: recombinant; tags: N-terminal GST; dsDNA, one strand shown. Put shortly: as §1
Chain of CRX (O43186 whole entry): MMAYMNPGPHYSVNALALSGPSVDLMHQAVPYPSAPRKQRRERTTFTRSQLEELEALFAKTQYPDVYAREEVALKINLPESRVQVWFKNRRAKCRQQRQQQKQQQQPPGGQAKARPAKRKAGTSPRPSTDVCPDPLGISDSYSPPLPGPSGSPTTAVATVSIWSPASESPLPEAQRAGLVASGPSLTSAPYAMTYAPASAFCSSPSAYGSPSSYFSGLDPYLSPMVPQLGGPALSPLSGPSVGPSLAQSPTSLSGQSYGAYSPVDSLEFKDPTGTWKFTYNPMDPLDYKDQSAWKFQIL
In the next test the target is ETV1 (Homo sapiens, UniProt P50549 1-477). As to conditions: protein: recombinant; tags: N-terminal GST; dsDNA, one strand shown. Put shortly: as §1
Chain of ETV1 (P50549 whole entry): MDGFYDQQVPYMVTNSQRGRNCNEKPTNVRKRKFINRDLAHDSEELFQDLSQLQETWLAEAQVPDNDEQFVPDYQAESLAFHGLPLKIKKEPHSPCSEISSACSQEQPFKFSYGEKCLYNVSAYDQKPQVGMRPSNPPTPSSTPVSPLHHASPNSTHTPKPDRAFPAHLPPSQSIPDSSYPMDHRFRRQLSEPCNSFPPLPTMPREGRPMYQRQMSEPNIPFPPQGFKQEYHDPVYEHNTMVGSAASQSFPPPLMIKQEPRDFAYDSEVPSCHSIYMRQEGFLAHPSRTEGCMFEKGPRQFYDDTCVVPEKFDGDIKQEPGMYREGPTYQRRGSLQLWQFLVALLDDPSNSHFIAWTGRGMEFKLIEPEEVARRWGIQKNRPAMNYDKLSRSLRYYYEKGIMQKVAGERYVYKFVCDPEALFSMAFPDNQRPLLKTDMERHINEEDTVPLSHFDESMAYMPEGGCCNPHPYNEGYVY
The next test concerns the target T6, ERF (Homo sapiens, UniProt P50548 1-548).
T6 sequence: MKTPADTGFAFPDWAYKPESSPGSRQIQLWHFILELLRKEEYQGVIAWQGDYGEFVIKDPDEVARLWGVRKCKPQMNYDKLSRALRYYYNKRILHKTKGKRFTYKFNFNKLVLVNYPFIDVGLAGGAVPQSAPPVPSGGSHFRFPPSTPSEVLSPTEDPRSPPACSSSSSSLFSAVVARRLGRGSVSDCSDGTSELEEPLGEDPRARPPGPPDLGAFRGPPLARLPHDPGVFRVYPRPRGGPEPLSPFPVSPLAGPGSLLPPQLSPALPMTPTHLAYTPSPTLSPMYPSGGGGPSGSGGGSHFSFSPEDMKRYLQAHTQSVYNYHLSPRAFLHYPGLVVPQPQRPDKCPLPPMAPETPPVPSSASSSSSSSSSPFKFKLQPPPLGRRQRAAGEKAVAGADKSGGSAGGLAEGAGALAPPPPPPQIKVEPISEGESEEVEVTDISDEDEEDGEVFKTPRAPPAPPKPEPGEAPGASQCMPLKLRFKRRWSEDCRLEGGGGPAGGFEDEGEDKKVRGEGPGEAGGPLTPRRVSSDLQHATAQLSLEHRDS
As to conditions: protein: recombinant; tags: N-terminal GST; dsDNA, one strand shown. Put shortly:
as §1

Another test has as its target T7, ETV3L (Homo sapiens, UniProt Q6ZN32 1-361).
T7 sequence: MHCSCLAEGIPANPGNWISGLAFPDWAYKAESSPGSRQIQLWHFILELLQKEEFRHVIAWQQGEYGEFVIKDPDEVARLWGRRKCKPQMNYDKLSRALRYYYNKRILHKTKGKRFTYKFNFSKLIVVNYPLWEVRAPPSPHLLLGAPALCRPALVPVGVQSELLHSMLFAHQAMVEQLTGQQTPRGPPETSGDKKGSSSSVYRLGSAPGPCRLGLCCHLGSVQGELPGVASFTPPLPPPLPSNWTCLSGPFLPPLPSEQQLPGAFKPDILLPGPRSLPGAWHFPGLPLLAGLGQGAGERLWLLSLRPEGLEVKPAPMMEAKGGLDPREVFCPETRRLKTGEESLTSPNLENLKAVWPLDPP
The settings on record: protein: recombinant; tags: N-terminal GST; dsDNA, one strand shown. Put shortly:
as §1

The target in a further test is T8, ETS2 (Homo sapiens, UniProt P15036 1-469).
T8 sequence: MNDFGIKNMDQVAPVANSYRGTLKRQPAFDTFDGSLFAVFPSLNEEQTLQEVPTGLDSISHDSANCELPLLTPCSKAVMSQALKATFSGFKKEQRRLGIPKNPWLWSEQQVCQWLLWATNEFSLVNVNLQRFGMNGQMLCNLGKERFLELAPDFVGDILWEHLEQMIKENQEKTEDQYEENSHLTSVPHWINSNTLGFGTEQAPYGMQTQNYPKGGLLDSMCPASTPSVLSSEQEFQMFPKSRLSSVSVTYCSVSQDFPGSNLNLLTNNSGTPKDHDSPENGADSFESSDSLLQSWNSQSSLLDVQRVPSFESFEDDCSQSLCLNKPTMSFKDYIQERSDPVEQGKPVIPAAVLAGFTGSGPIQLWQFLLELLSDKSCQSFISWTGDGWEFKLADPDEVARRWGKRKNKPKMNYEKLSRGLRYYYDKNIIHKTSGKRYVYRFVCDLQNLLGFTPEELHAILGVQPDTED
As to conditions: protein: recombinant; tags: N-terminal GST; dsDNA, one strand shown. Put shortly: as §1

The next test addresses T9, SPDEF (Homo sapiens, UniProt O95238 1-335).
T9 sequence: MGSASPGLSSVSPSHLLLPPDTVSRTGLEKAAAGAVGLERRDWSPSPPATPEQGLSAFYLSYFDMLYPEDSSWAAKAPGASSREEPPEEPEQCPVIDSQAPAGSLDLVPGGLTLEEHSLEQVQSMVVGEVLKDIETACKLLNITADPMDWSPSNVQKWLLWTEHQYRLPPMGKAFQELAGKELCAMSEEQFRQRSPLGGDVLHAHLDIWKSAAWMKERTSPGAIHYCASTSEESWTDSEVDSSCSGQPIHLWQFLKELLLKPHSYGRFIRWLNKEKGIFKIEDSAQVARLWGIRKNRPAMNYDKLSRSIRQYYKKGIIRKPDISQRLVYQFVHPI
As to conditions: protein: recombinant; tags: N-terminal GST; dsDNA, one strand shown. Put shortly: as §1

In another test the target is T10, ETV7 (Homo sapiens, UniProt Q9Y603 1-341).
T10 sequence: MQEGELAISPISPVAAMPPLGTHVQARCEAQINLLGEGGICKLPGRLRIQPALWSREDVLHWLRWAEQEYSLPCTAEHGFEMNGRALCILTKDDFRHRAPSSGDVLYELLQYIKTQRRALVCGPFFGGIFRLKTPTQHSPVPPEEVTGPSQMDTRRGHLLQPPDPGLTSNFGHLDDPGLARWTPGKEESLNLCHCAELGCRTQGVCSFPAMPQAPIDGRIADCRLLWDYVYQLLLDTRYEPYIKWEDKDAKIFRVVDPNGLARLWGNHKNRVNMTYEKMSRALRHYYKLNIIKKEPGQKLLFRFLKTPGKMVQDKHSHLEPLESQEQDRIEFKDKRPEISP
The settings on record: protein: recombinant; tags: N-terminal GST; dsDNA, one strand shown. Put shortly: as §1

Another test deals with T11, ELF5 (Homo sapiens, UniProt Q9UKW6-2 1-255).
T11 sequence: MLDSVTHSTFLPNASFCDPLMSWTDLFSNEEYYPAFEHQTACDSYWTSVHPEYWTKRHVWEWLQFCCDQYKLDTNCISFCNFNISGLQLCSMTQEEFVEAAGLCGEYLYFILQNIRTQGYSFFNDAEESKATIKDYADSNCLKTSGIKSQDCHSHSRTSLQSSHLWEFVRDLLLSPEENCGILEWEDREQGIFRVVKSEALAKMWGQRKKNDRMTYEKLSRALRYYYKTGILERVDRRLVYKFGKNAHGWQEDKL
The settings on record: protein: recombinant; tags: N-terminal GST; dsDNA, one strand shown. Put shortly: as §1

The target in the next test is T12, ETV3 (Homo sapiens, UniProt P41162-2 1-143).
T12 sequence: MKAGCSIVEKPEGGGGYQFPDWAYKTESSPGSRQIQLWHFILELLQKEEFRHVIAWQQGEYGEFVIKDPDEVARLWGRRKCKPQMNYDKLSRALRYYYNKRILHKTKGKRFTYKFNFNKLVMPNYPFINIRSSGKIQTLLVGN
As to conditions: protein: recombinant; tags: N-terminal GST; dsDNA, one strand shown. Put shortly:
as §1

A further test has as its target ETV6 (Homo sapiens, UniProt P41212 1-452). As to conditions: protein: recombinant; tags: N-terminal GST; dsDNA, one strand shown. Put shortly:
as §1

Chain of ETV5 (P41161 whole entry): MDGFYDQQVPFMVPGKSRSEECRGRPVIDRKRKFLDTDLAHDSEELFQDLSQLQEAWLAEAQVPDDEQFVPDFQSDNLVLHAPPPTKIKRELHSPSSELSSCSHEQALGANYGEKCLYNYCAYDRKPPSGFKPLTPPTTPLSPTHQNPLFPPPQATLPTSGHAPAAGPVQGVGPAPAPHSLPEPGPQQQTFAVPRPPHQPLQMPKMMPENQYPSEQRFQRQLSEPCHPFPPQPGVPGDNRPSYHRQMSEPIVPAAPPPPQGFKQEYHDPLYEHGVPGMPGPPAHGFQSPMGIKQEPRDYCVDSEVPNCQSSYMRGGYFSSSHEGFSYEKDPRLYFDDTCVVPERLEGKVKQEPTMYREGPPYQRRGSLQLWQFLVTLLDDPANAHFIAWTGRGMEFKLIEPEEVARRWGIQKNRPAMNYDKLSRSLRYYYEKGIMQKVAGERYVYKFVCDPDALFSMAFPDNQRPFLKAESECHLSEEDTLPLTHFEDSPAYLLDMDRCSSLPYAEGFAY
Chain of ETV6 (P41212 whole entry): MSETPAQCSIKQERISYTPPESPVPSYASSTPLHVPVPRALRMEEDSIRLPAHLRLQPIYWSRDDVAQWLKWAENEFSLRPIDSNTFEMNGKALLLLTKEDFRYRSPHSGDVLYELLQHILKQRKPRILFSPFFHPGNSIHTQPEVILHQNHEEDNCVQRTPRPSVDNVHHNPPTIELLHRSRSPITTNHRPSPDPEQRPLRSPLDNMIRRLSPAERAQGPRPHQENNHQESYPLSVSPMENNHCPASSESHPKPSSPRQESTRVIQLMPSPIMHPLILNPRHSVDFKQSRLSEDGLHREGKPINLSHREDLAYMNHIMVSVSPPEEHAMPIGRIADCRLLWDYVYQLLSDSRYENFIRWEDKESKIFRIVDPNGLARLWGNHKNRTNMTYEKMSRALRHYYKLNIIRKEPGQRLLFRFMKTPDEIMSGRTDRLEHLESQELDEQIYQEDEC
Chain of ELF4 (Q99607 whole entry): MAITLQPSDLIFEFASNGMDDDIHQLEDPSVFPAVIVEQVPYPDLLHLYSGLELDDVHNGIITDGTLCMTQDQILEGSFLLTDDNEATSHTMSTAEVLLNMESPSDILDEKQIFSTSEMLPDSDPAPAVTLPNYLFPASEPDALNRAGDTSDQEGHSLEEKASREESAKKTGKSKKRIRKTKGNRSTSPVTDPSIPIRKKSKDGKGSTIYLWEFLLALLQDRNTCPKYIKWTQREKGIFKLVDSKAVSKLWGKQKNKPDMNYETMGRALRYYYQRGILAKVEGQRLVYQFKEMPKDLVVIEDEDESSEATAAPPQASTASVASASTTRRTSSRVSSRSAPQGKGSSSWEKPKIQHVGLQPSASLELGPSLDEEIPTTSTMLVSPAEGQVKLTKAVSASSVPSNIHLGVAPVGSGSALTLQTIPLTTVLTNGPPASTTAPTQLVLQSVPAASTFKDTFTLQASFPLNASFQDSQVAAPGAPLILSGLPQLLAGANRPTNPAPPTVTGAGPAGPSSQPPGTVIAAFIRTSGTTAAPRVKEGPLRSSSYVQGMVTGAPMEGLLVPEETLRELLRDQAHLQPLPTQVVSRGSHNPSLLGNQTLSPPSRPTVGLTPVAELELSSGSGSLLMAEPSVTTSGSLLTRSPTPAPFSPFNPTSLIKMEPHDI
Chain of HSF1 (Q00613 whole entry): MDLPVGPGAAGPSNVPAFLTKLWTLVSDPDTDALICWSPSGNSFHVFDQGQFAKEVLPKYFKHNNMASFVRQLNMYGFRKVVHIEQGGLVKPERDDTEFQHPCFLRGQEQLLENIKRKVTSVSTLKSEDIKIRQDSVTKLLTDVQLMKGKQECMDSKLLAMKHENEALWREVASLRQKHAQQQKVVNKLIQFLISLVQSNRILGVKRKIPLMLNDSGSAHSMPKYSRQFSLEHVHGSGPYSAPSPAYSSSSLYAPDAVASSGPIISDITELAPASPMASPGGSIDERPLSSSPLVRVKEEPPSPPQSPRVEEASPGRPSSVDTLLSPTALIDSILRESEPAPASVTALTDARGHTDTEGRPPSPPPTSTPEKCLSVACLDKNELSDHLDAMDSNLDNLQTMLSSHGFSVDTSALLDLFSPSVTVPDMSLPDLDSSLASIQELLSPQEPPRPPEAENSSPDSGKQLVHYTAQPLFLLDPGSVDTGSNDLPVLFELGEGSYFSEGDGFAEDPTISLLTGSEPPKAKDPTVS

On to TCTAGT, for which the binding signal is 1.03 fold enrichment (6-mer frequency, TF over GST control) in the test with FEV; 1.06 fold enrichment (6-mer frequency, TF over GST control) with ETV5; 2.32 fold enrichment (6-mer frequency, TF over GST control) in the test with HSF1; 1.18 fold enrichment (6-mer frequency, TF over GST control) with SPIC; 1.09 fold enrichment (6-mer frequency, TF over GST control) in the test with ELF4; 1.17 fold enrichment (6-mer frequency, TF over GST control) with ELK4. For the same sequence, the binding signal is 1.04 fold enrichment (6-mer frequency, TF over GST control) with ETV2; 1.28 fold enrichment (6-mer frequency, TF over GST control) with ELF3; 1.37 fold enrichment (6-mer frequency, TF over GST control) with CRX; 1.01 fold enrichment (6-mer frequency, TF over GST control) in the test with ETV1; 1.25 fold enrichment (6-mer frequency, TF over GST control) in the test with ERF; 1.05 fold enrichment (6-mer frequency, TF over GST control) in the test with ETV3L. Moreover, the binding signal with ETS2 was 1.17 fold enrichment (6-mer frequency, TF over GST control); with SPDEF, 1.06 fold enrichment (6-mer frequency, TF over GST control); with ETV7 it was 1.1 fold enrichment (6-mer frequency, TF over GST control); with ELF5, 1.04 fold enrichment (6-mer frequency, TF over GST control); with ETV3 it was 1.08 fold enrichment (6-mer frequency, TF over GST control); with ETV6 it was 1.12 fold enrichment (6-mer frequency, TF over GST control).

Values taken from paper PMC7862700, “An all-to-all approach to the identification of sequence-specific readers for epigenetic DNA modifications on cytosine”.
